Assay results as given in PubChem BioAssay AID624330 (Southern Research Specialized Biocontainment Screening …, 2012).
The whole screen tested about 340,000 compounds, of which about 2,100 (0.62%) were called active.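 The calls were made as follows: active = first-screen hits whose inhibition reached a set limit at any dose in the follow-up dose series; inconclusive = inhibition above the set first-screen limit but never retested; inactive = the rest.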 The list is a sample of the results. Measured potencies and affinities stand elsewhere.

Target: Rac GTPase-activating protein 1 (Homo sapiens) (UniProt Q9H0H5)
Test: MgcRacGAP GTPase-activating activity inhibitors, confirmation, biochemical, ADP Hunter fluorescence, primary and confirmatory (AID 624330);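 also: fluorescence reports GDP produced by GAP-driven GTP hydrolysis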
Details: MgcRacGAP-stimulated Rac1 GTP hydrolysis, at 30 µM, hits give high values, GST-tagged Rac1 F28L mutant substrate

Rac GTPase-activating protein 1 (Homo sapiens), sequence (Q9H0H5 whole entry, looked up): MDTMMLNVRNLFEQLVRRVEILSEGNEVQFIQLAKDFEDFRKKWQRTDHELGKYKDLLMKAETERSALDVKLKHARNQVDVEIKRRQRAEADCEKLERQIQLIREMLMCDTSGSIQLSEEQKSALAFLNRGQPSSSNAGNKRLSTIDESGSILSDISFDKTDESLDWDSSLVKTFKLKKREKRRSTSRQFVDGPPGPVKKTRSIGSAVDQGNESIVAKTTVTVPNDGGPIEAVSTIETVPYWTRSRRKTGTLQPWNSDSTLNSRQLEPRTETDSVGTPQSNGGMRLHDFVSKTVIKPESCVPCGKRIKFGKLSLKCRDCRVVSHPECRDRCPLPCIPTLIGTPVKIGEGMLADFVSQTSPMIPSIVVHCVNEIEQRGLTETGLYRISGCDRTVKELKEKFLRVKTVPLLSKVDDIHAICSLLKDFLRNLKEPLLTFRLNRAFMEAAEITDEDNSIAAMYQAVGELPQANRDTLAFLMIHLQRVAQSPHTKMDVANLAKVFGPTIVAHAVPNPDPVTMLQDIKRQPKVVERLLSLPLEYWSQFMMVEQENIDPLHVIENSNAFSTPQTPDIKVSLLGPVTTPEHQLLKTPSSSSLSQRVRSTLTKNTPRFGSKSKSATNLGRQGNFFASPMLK

inhibition, inactive:
O=C(CCCn1c(=O)c2sccc2n(CC(=O)OCc2ccccc2)c1=O)NCc1ccco1 6.92%
O=C(NCc1nnc2c(C(F)(F)F)cc(Cl)cn12)c1cccnc1 9.23%
CC(OC(=O)Cc1ccsc1)C(=O)Nc1ccc(C(N)=O)cc1 (stereo unspecified) 2.18%
O=C(NC(=S)N(Cc1ccccc1)c1ccccn1)C1CCCCC1 7.13%
COc1ccccc1NC(=O)NCc1ccccc1F 5.13%
O=C(c1ccccc1)N1CCCC(C(=O)N2CCCCCC2)C1 (stereo unspecified) -4.85%
CCCn1ccc2c(OCC(=O)Nc3ccc(NC(C)=O)cc3)cccc2c1=O -3.32%
O=C(c1cc(Cl)ccc1OCc1ccccc1)N1CCOCC1 6.74%
CC(Oc1ccccc1)C(=O)NNC(=O)c1ccccn1 (stereo unspecified) 3.78%
COc1ccc([C@H]2CC(=O)C=C(c3ccccc3-c3ccccc3)C2)cc1 0.94%
CCCC/C(O)=C1\C(=O)CC(C)(C)CC1=Nc1ccc(OC)cc1 3.47%
O=C(Nc1ccc(F)cc1)Nc1nnc(Cc2ccccc2)s1 2.79%
COc1ccc(/C=N/NC(=O)CCc2n[nH]c(=O)[nH]c2=O)cc1OC 4.75%
COc1cc(/C=N/NC(=O)c2cc(-c3ccccc3)nc3ccccc23)ccc1O 21.3%
COc1ccc(C=NNC(=O)CCCC(=O)NN=Cc2ccc(OC)c(OC)c2)cc1OC 2.12%
CCOc1cc(/C=N/NC(=O)COc2nc(C)cc(COC)c2C#N)ccc1O 16.6%
COc1cc(/C=N/NC(=O)C(C)Nc2n[nH]c(=O)[nH]c2=O)cc(OC)c1O (stereo unspecified) 11.1%
COc1cc(/C=N/NC(=O)CCc2c(C)n[nH]c2C)ccc1O 3.71%
COc1ccc(/C=N/NC(=O)CNc2n[nH]c(=O)[nH]c2=O)cc1OC 10.5%
COc1cc(/C=N/NC(=O)CSc2cc(C)c(Br)cc2C)ccc1O 15.9%
CC(=O)c1ccc2ccccc2c1OC(=O)c1ccncc1 6.45%
CSc1sc(-c2ccnc(SCC(=O)C(C)(C)C)n2)c2c1C(=O)CC(C)(C)C2 13.4%
CCn1c(SCC(=O)Nc2ccc(F)cc2)nc2ccccc2c1=O 0.4%
Cc1ccc(C(=O)N2CCC(C(=O)NCc3ccco3)CC2)cc1 5.06%
COc1cc(OC)cc(C(=O)Nc2ncn[nH]2)c1 6.96%
COc1cc(/C=N/N2C(=O)C3C4c5ccccc5C(c5ccccc54)C3C2=O)ccc1O (stereo unspecified) 4.88%
O=C1c2ccccc2C(=O)N1N=Cc1ccc2c(c1)OCO2 5.49%
O=C1C2C3C=CC(CC3)C2C(=O)N1/N=C/c1ccc(O)cc1 (stereo unspecified) 1.46%
COc1ccc(/C=N/N2C(=O)c3ccccc3C2=O)cc1 -3.67%
O=C1C2C3C=CC(CC3)C2C(=O)N1/N=C/c1ccccc1O (stereo unspecified) 3.85%
O=C1c2ccccc2C(=O)N1/N=C/c1ccc(O)c(O)c1O -97.2%
CC(NC(=O)C1CC(=O)N(c2ccc3c(c2)OCCO3)C1)c1ccccc1 (stereo unspecified) 10.6%
C/C(=N\NC(=O)C(c1ccncc1)N1CCOCC1)c1ccc(Br)cc1 (stereo unspecified) 5.86%
Cc1cccc(NC(=O)CN2C(=O)N/C(=C/c3cc(C)n(-c4cccnc4)c3C)C2=O)c1 -10.6%
COc1ccccc1C(CNC(=O)c1cccc(S(=O)(=O)N2CCCc3ccccc32)c1)N(C)C (stereo unspecified) 4.28%
Cc1cc(C)nc(NS(=O)(=O)c2ccc(NC(=S)NC(=O)C(C)(C)C)cc2)n1 8.49%
CC(=O)N1CCc2cc(S(=O)(=O)NCCCOC(C)C)ccc21 2.11%
CC(=O)c1ccc(S(=O)(=O)N2CCC3(CC2)CC(=O)c2ccccc2O3)cc1 14.3%
O=S(=O)(c1cccs1)N1CCN(c2ccccc2Cl)CC1 1.05%
CC(=O)Nc1ccc(NC(=O)Cn2cnc3c(nnn3Cc3ccc(F)cc3)c2=O)cc1 1.41%
c1ccc2cc(OCCOCCOc3ccc4ccccc4c3)ccc2c1 -0.76%
CN(C)CCOc1ccc2ccccc2c1 25.2%
CC1=C(C)CC2(SC1)C(=O)N(c1ccccc1)N=C2N (stereo unspecified) 15%
CC[C@@H](C)[C@@H](C(=O)N1CCN(C(=O)OC(C)(C)C)CC1)n1cc(CCCCNC(=O)OC(C)(C)C)nn1 7.52%
Cc1ccc(CNc2ncc(-c3ccc4c(c3)OCO4)n2C)cc1 30.1%
Cn1c(-c2ccc3c(c2)OCO3)cnc1NCc1ccccc1 30.7%
Cn1c(-c2ccc(F)cc2)cnc1NCc1cc2c(cc1[N+](=O)[O-])OCO2 27.6%
Cn1c(-c2ccc3c(c2)OCO3)cnc1NCc1ccc(Cl)cc1 27.4%
COc1ccc(-c2cnc(NCc3cc4c(cc3[N+](=O)[O-])OCO4)n2C)cc1 28.1%
Cn1c(-c2ccc3c(c2)OCO3)cnc1NCc1cccc(O)c1 26.8%
COc1ccccc1N1CCN(S(=O)(=O)c2ccc(NC(C)=O)cc2)CC1 7.69%
Cc1c(-c2ccccc2)nc2ccccc2c1C(=O)Oc1ccc([N+](=O)[O-])cc1 -7.74%
Cc1ccc(S(=O)(=O)N2CC3(O)CN(C(=O)OC(C)C)N(C(=O)OC(C)C)CC3(OC(=O)NC3CCCC3)C2)cc1 (stereo unspecified) 9.25%
CC(=O)Nc1ccc(S(=O)(=O)NNC(=O)c2ccc([N+](=O)[O-])cc2)cc1 1.83%
COC(=O)CN1C(=O)C(O)(CC(=O)c2ccccc2)c2ccccc21 (stereo unspecified) 9.4%
CC(C)(C)OC(=O)NCCCCCNC(=O)c1nc[nH]c1C(=O)NCC(=O)OCc1ccccc1 5.97%
CCN(CC1COc2ccccc2O1)C(=O)CN1C(=O)NC(C)(c2ccccc2)C1=O (stereo unspecified) 1.68%
NC(=O)c1ccc(NC(=O)COC(=O)c2cccc(Oc3ccccc3)c2)cc1 -3.55%
CCOCCCNC(=S)N1CCCN(c2nc3cc(C)ccc3cc2C#N)CC1 10.8%
COc1ccc(/C=N/NC(=O)CNC(=O)c2ccc3c(c2)OCCO3)cc1OC 12.1%
O=C(N/N=C/c1ccc2c(c1)OCO2)c1ccc2c(c1)OCO2 9.83%
COc1ccc(/C=C(/NC(=O)c2ccccc2)C(=O)N/N=C/c2ccc3c(c2)OCO3)cc1OC 4.26%
COc1cccc(/C=N/NC(=O)CNC(=O)c2ccc3c(c2)OCCO3)c1O 8.24%
COc1ccc(/C=N/NC(=O)c2ccc3c(c2)OCO3)cc1 7.95%
CN(C)c1ccc(/C=N/NC(=O)CNC(=O)c2ccc3c(c2)OCCO3)cc1 14.6%
O=C(N/N=C/c1ccc2c(c1)OCO2)/C(=C/c1ccc2c(c1)OCO2)NC(=O)c1ccccc1 -2.17%
O=C(CNC(=O)c1ccc2c(c1)OCCO2)N/N=C/c1ccc(Cl)cc1 13.2%
CCOC(=O)C(NC(=O)c1ccc(OC)cc1)(Nc1cc(C)on1)C(F)(F)F (stereo unspecified) 9.87%
Cc1ccccc1NC(=O)OCc1cccnc1Oc1ccc(Cl)cc1 10.3%
C/C(=N\NC(=O)c1cc(C)oc1C)c1ccc2c(c1)OCO2 6.44%
CN(C)CCCN(Cc1ccccc1)C(=S)Nc1cccc(C(F)(F)F)c1 3.49%
Cc1ccc2c(c1)NC(=O)C(CC(=O)Nc1ccc(CN3CCC(C)CC3)cc1)O2 (stereo unspecified) 4.76%
Cc1[nH]c(N=Nc2ccccc2)nc1N=Nc1ccccc1 8.63%
Cc1ccccc1OCC(=O)Nc1ccccc1N1CCC(C)CC1 4.53%
O=C(C[n+]1ccc(-c2ccccc2)cc1)Nc1ccc([N+](=O)[O-])cc1 8.73%
COC(=O)C1=C(C)N(Cc2ccccc2)C(=NCCCCO)N[C@H]1c1cccc(C(F)(F)F)c1 10.7%
CC1(C)NS(=O)(=O)Oc2ccccc21 15.4%
O=C(NC1=NCCS1)C1CC(=O)N(c2ccc(F)cc2)C1 (stereo unspecified) 3.19%
Cc1nc2c(ncn2-c2ccccc2)c(=O)n1NC(=O)CN1CCOCC1 6.81%
COc1cc(/C=C/C(=O)c2ccc3c(c2)OCO3)cc(OC)c1OC 9.6%
COc1ccc(/C=C/C(=O)c2ccc3c(c2)OCO3)cc1OC 0.8%
COc1ccc(C(CC(=O)N2CCCCC2)c2c(OC)cc(OC)c3c(-c4ccccc4)cc(=O)oc23)cc1 (stereo unspecified) 5.73%
COc1ccccc1N1CCN(C2CCCN(Cc3ccc(Cl)cc3)C2)CC1 (stereo unspecified) -6.75%
Cc1ccc(C(C[N+](=O)[O-])c2c(N)n(C)c(=O)n(C)c2=O)cc1 (stereo unspecified) 5.58%
COc1ccc(Br)cc1C(C[N+](=O)[O-])c1c(N)n(C)c(=O)n(C)c1=O (stereo unspecified) 10.7%
COc1ccc(/C=C2/N=C3CCCCCN3C2=O)cc1OC 3.87%
COc1ccc(/C=C2/N=C3CCCCCN3C2=O)cc1 4.99%
COc1ccc(/C=C2\N=C3CCCCCN3C2=O)cc1OC -1.04%
O=C1/C(=C/c2ccncc2)N=C2CCCCCN12 3.48%
COCCn1c(SCC(=O)c2cccc(OC)c2)nnc1-c1ccco1 13.4%
CC(=O)Nc1ccc(NS(=O)(=O)c2c(Cl)cccc2Cl)cc1 5.14%
